This note sets out measurements from PubChem BioAssay (Tox21).

Each structure is given as a SMILES string. Unmarked numbers belong to inactive results. Results filed as inconclusive are left out. Activity calls are given as the source filed them. Unless noted, calls follow the shape of the dose curve; as a rule, active = well fitted curve in the direction sought with a large enough effect in the repeat runs; inconclusive = weak or mixed curves; inactive = no such curve, though single readings can be large; an effect the other way counts as inactive or inconclusive.

The target in experiment [1] is Thyrotropin-releasing hormone receptor (Homo sapiens) (UniProt P34981). In words: qHTS assay to identify small molecule agonists of the thyrotropin-releasing hormone receptor (TRHR) signaling pathway (AID 1346891; calls by dose curve; also: series mostly up to about 58 µM). Summed up:
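Readout was intracellular calcium fluorescence in TRHR-Hek293 cells. Cells were incubated 18 h, dye-loaded 2 h at 37 °C, and treated with compound in agonist mode.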
In general terms: qHTS replaces the single test concentration by a dilution series.

Experiment [2] in a line: Human pregnane X receptor (PXR) small molecule agonists, qHTS cell viability counter screen (AID 1346977). Also: nearly all actives have a fitted effect of over 50% in size. Summed up: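 In each well, the PXR reporter HepG2 line was checked for viability: CellTiter-Fluor reagent added 23hr post-dosing, fluorescence read after 1hr incubation at 37C.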
Experiment [3] can be described thus: Caspase-3/7 induction in HepG2 cells by small molecules, qHTS assay (AID 1346978). Also: nearly all actives have a fitted effect of over 15% in size. Summed up: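 Wild-type HepG2 cells, 2,000/well, settled 5 hr at 37 C and 5% CO2, then compound-treated for 17 hr; caspase-3/7 activity read by luminescent Caspase-Glo 3/7 after 30 min at room temperature.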
Experiment [4] can be described thus: Caspase-3/7 induction in CHO-K1 cells by small molecules, qHTS cell viability counter screen (AID 1346979). Also: nearly all actives have a fitted effect of over 35% in size. Also: potency is read from the fitted curve at half-maximal effect. In short, it runs like this: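 Following a 5hr settling period, CHO-K1 cells at 1,500 per well received DMSO-dissolved compounds. Cell viability was quantified 16hr later by CellTiter-Fluor fluorescence, measured after 1hr with reagent at 37C.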
The nature of experiment [5]: Caspase-3/7 induction in HepG2 cells by small molecules, qHTS cell viability counter screen (AID 1346981). Also: series mostly up to about 92 µM; nearly all actives have a fitted effect of over 30% in size. In short, it runs like this: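 Steps: seed 2,000 HepG2 cells per well; incubate 5 hr at 37 C; pin-add compounds in DMSO; incubate 16 hr; add CellTiter-Fluor; after 1 hr at 37 C and 5% CO2, read fluorescence.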
In experiment [6] the target is Nuclear receptor subfamily 1 group I member 2 (Homo sapiens) (UniProt O75469). Kind of experiment: Human pregnane X receptor (PXR) small molecule agonists, qHTS assay (AID 1346982). Also: nearly all actives have a fitted effect of over 35% in size. Also: potency is read from the fitted curve at half-maximal effect. In short, it runs like this: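 Agonist mode qHTS: PXR-Luc HepG2 cells plated 5 hr before DMSO-dissolved compounds were pinned in, cultured 24 hr at 37 C, 5% CO2; ONE-Glo luminescence readout.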
Nuclear receptor subfamily 1 group I member 2 (Homo sapiens), sequence (O75469 whole entry, looked up): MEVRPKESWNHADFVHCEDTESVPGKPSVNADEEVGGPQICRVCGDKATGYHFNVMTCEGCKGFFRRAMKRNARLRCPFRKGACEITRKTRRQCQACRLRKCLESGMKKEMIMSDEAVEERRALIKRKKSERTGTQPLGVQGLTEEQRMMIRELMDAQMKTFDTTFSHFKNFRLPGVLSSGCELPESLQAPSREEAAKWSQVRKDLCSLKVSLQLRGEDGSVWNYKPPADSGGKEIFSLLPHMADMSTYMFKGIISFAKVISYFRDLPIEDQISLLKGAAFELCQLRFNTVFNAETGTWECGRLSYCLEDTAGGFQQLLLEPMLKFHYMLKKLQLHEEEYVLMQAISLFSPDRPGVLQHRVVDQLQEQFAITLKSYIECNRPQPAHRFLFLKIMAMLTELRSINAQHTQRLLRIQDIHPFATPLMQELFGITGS

For experiment [7] the target is unchanged. Kind of experiment: CYP3A4 induction through human pregnane X receptor (PXR) by small molecules, qHTS assay (AID 1346984). Also: nearly all actives have a fitted effect of over 40% in size. In short, it runs like this:
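Steps: seed DPX-2 cells, 5 hr at 37C; pin-transfer compounds; 24 hr at 37C; add Luciferin-IPA (3uM final), 3 hr at 37C; add One-Glo, 30 min RT; read luminescence.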

The target is the same in experiment [8]. Kind of experiment: Human pregnane X receptor (PXR) activation by small molecules, qHTS assay (AID 1346985). Also: nearly all actives have a fitted effect of over 40% in size. Summed up: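 DPX-2 cells (HepG2 co-transfected with a PXR response element and a CYP3A4-promoter luciferase construct) were seeded at 2,000 per well, rested 5 hr at 37C, then exposed to DMSO-dissolved compounds for 24 hr. Activation was read as luciferase luminescence.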

Experiment [9] addresses Cytochrome P450 2C19 (Homo sapiens) (UniProt P33261). Kind of experiment: Cytochrome P450 Family 2 Subfamily C Member 19 (CYP2C19) small molecule antagonists: luciferase reporter qHTS assay (AID 1671197). Also: nearly all actives have a fitted effect of over 65% in size. Also: potency is read from the fitted curve at half-maximal effect. In short, it runs like this:
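Compounds were tested on CYP2C19 activity via proluciferin conversion to luciferin. The 37C, 1 h reaction followed NADPH addition; detection reagent stopped it.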

Experiment [10] has as its target Cytochrome P450 1A2 (Homo sapiens) (UniProt P05177). In words: Cytochrome P450 Family 1 Subfamily A Member 2 (CYP1A2) small molecule antagonists: luciferase reporter qHTS assay (AID 1671199). Also: nearly all actives have a fitted effect of over 50% in size. Also: potency is read from the fitted curve at half-maximal effect. Summed up: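 Inhibition of CYP1A2 conversion of proluciferin to luciferin, detected by luminescence. Reaction run 1 h at room temperature with NADPH regeneration after brief compound preincubation.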
For orientation: In a reporter assay the amount or activity of a reporter protein is the signal.

Experiment [11] has as its target Voltage-gated inwardly rectifying potassium channel KCNH2 (Homo sapiens) (UniProt Q12809). Kind of experiment: Human Ether-a-go-go-Related Gene (hERG) channel small molecule antagonists: fluorescence cell-based qHTS assay (AID 1671200).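 Also: hERG-expressing U2OS cells given a thallium stimulus after FluxOR II dye loading; series mostly up to about 77 µM; nearly all actives have a fitted effect of over 50% in size.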 In short, it runs like this: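 In this thallium-flux screen, overnight-cultured U2OS cells bearing the channel are dye-loaded in darkness for an hour, rested 10 min at room temperature, and then monitored kinetically at 480/540 nm for two minutes post-stimulus.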
On the technique in general: hERG is a cardiac potassium channel; its block is linked to QT prolongation.

Experiment [12] in a line: Caspase-3/7 induction in CHO-K1 cells by small molecules, qHTS assay (AID 1346980). Also: nearly all actives have a fitted effect of over 15% in size. In short, it runs like this:
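Wild-type CHO-K1 cells exposed to compounds for 17hr at 37 C, 5% CO2. Caspase-3/7 activity then measured by Caspase-Glo 3/7 luminescence after 30min at room temperature.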

The target in experiment [13] is Cytochrome P450 2D6 (Homo sapiens) (UniProt P10635). In words: Cytochrome P450 Family 2 Subfamily D Member 6 (CYP2D6) small molecule antagonists: luciferase reporter qHTS assay (AID 1671196). Also: nearly all actives have a fitted effect of over 50% in size. Also: potency is read from the fitted curve at half-maximal effect. In short, it runs like this:
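P450-Glo format: CYP2D6 converts a proluciferin substrate to luciferin in an NADPH-driven reaction lasting 1 h at room temperature. Light output, proportional to CYP2D6 activity, reflects interference by test chemicals.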

Experiment [14] deals with Cytochrome P450 2C9 (Homo sapiens) (UniProt P11712). Kind of experiment: Cytochrome P450 Family 2 Subfamily C Member 9 (CYP2C9) small molecule antagonists: luciferase reporter qHTS assay (AID 1671198). Also: nearly all actives have a fitted effect of over 50% in size. Also: potency is read from the fitted curve at half-maximal effect. In short, it runs like this: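 P450-Glo proluciferin substrate with CYP2C9 enzyme; 10 min RT preincubation, then NADPH regeneration 1 h at 37C; luciferin detection reagent 20 min RT, luminescence in relative luminescence units.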
Cytochrome P450 2C9 (Homo sapiens), sequence (P11712 whole entry, looked up): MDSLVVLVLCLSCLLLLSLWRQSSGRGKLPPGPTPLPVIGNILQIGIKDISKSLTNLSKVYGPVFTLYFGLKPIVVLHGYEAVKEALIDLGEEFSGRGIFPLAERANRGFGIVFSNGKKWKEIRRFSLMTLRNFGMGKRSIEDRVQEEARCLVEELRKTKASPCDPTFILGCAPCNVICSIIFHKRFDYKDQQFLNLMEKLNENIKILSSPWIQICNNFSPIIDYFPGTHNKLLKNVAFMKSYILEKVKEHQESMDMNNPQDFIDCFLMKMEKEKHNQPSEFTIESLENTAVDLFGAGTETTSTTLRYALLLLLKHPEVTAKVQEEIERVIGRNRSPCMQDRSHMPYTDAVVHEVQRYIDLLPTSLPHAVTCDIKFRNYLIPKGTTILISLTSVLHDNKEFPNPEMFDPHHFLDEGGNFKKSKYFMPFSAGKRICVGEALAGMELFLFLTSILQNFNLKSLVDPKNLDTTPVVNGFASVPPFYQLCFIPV

Experiment [15] has as its target Cytochrome P450 3A4 (Homo sapiens) (UniProt P08684). In words: Cytochrome P450 Family 3 Subfamily A Member 4 (CYP3A4) small molecule antagonists: luciferase reporter qHTS assay (AID 1671201). Summed up: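 CYP3A4 activity was followed with a P450-Glo proluciferin substrate. Test compounds in DMSO were preincubated 10 min; NADPH regeneration then ran 1 h, and light output was read 20 min after detection reagent.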

Cytochrome P450 2D6 (Homo sapiens), sequence (P10635 whole entry, looked up): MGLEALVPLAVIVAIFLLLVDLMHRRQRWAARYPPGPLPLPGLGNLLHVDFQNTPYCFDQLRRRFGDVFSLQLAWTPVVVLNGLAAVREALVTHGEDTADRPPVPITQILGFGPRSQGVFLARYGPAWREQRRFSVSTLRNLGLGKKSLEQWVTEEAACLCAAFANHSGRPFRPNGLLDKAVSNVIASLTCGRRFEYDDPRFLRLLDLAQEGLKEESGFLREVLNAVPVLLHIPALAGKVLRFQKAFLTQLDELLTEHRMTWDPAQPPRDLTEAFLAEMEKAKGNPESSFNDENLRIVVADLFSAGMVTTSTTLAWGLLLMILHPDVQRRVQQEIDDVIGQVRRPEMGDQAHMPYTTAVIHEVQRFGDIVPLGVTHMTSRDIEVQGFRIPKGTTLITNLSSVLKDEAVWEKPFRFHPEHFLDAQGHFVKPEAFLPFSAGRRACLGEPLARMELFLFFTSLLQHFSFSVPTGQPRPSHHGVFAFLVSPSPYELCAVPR
Thyrotropin-releasing hormone receptor (Homo sapiens), sequence (P34981 whole entry, looked up): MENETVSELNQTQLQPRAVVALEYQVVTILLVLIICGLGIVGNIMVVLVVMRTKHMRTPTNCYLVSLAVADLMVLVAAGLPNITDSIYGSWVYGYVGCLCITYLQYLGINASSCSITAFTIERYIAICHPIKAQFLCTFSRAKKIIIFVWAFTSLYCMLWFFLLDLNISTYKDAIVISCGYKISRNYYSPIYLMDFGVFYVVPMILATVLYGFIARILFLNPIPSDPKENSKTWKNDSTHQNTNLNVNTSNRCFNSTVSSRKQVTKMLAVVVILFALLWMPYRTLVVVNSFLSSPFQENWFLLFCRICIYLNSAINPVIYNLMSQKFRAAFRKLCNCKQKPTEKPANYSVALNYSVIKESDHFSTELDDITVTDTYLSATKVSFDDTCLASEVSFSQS
Voltage-gated inwardly rectifying potassium channel KCNH2 (Homo sapiens), sequence (Q12809 whole entry, looked up): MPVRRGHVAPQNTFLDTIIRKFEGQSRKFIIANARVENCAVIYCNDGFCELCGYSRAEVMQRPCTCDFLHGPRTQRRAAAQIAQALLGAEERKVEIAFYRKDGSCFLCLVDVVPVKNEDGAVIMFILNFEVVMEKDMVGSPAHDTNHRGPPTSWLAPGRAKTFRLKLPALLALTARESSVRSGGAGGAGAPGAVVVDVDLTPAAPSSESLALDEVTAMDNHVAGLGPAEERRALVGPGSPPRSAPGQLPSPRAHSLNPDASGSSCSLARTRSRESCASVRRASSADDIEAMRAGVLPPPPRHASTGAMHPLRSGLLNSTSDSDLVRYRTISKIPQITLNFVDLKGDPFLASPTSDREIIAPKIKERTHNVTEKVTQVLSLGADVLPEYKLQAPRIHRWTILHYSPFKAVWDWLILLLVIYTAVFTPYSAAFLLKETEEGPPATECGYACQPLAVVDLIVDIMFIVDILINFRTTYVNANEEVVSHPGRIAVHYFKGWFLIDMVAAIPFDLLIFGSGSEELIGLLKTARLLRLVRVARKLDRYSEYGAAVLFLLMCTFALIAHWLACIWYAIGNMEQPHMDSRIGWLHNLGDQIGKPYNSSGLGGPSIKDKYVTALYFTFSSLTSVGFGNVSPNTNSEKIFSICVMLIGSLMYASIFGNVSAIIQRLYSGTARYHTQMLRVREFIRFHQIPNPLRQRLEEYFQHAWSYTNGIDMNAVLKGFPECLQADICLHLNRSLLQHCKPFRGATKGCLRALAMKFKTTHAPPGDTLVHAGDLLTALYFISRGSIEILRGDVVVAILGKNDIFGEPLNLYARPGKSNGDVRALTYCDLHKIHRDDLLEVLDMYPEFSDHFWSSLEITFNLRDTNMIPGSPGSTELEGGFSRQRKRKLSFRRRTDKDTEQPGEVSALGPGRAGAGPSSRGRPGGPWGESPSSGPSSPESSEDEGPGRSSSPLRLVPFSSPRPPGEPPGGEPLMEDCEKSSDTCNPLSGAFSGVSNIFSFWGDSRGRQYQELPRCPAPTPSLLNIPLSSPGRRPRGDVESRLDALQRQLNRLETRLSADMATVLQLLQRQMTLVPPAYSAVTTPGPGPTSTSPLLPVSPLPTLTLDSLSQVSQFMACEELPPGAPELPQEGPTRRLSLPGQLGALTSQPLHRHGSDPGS
Cytochrome P450 1A2 (Homo sapiens), sequence (P05177 whole entry, looked up): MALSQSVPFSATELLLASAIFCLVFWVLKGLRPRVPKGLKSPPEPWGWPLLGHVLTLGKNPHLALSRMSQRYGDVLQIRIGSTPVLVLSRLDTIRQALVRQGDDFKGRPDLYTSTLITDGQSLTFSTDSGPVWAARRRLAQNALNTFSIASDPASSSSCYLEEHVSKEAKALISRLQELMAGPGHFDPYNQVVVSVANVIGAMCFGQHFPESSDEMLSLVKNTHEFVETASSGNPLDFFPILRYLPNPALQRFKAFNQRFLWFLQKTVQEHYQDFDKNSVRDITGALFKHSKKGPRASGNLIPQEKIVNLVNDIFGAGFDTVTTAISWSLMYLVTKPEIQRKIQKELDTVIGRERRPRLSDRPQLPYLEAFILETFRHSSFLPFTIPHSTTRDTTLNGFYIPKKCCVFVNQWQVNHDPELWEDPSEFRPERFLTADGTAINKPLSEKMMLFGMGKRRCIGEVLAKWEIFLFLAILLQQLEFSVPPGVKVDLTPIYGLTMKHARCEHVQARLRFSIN
Cytochrome P450 2C19 (Homo sapiens), sequence (P33261 whole entry, looked up): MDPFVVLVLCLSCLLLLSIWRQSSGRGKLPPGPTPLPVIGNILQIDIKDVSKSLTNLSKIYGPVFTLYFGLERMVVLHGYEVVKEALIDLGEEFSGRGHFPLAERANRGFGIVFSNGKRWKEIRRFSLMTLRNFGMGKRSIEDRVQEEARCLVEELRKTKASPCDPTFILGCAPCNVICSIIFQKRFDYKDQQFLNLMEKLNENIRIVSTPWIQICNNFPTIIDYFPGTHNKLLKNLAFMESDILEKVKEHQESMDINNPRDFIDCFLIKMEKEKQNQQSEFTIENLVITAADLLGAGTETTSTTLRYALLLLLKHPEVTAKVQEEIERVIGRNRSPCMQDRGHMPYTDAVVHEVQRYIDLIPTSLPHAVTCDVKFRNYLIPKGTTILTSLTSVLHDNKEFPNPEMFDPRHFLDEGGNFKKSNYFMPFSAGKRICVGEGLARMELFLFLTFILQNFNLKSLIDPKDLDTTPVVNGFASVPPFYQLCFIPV
Cytochrome P450 3A4 (Homo sapiens), sequence (P08684 whole entry, looked up): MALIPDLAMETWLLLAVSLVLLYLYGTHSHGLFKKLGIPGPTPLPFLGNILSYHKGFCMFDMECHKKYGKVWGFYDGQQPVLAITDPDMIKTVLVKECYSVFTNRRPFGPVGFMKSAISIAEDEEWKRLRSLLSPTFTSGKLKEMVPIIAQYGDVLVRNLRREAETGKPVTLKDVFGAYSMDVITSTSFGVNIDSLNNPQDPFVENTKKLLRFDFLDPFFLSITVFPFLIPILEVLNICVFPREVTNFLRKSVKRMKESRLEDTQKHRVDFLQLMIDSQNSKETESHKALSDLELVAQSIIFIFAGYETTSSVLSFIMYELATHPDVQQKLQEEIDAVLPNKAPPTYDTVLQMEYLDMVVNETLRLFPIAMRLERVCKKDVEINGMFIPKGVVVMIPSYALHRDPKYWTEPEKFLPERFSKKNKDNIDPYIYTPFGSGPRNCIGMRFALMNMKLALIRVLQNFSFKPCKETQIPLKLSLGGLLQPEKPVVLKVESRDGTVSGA

With `O=C(NCCc1c[nH]c2ccccc12)c1cccnc1`, the result in experiment [1] was inactive. Besides, the Potency entry in [2], in [3], in experiment [4], in [5], in experiment [7] and in [8] was “inactive” throughout. Also, in experiment [11], the Potency entry is “inactive”. The Potency was 26.6 µM (active) in [6], 7.76 µM (active) in experiment [9] and 12.9 µM (active) in experiment [10].
With `CC(=O)c1sc(C)nc1C`, the call in experiment [1] and in experiment [12] was inactive. Besides, the Potency result in [2], in experiment [3], in experiment [4], in experiment [6], in [13] and in experiment [9] was “inactive” throughout. In addition, the Potency result in experiment [14], in experiment [10], in experiment [11] and in experiment [15] was “inactive” in each case.
`CCCC/C=C\CCCCCCCCCC=O`: the outcome in experiment [1] and in [12] was inactive. Further, the Potency entry in [2], in [3], in experiment [4], in experiment [5], in [13] and in experiment [14] was “inactive” in each case. For the same compound, the Potency result in [10], in experiment [11] and in experiment [15] was “inactive” in each case.
On to `CN(C)c1ccc(C=O)cc1`, for which the compound was called inactive in experiment [1] and in experiment [12]. In addition, the Potency entry in experiment [2], in experiment [3], in experiment [4], in experiment [6], in experiment [13] and in experiment [11] was “inactive” each time. For the same compound, the Potency result in [15] was “inactive”. For the same compound, the Potency in experiment [9] is 79.6 µM (active); in experiment [14], 35.6 µM (active); in experiment [10] it was 35.6 µM (active).
Regarding `O=S(=O)(O)CCN1CCN(CCO)CC1`, the compound was classed as inactive in experiment [1] and in experiment [12]. For the same compound, the Potency result in experiment [2], in experiment [3], in experiment [4], in experiment [6], in [9] and in [14] was “inactive” throughout. Moreover, the Potency entry in experiment [10], in [11] and in experiment [15] was “inactive” throughout.
Take `c1ccc2nccnc2c1`: the call in [1] and in experiment [12] was inactive. For the same compound, the Potency entry in experiment [2], in experiment [3], in experiment [4], in experiment [6], in experiment [13] and in [14] was “inactive” in each case. Also, the Potency result in experiment [11] and in experiment [15] was “inactive” in each case.
As for `CCOC(=O)/C=C/c1ccccc1`, the call in experiment [1] and in experiment [12] was inactive. Also, the Potency result in [2], in experiment [3], in experiment [4], in [6], in experiment [11] and in experiment [15] was “inactive” in each case. The Potency is 71 µM (active) in experiment [9] and 35.6 µM (active) in experiment [10].
In the case of `BrCc1cccc(Oc2ccccc2)c1`, the call in experiment [1] and in experiment [12] was inactive. In addition, the Potency result in experiment [2], in [3], in experiment [4], in [11] and in experiment [15] was “inactive” each time. Moreover, the Potency in [6] was 61.1 µM (active); in experiment [13], 35.6 µM (active); in [9], 7.96 µM (active); in experiment [14], 79.6 µM (active); in [10] it was 39.9 µM (active).
For `ClCCCl`, in experiment [1], the compound was classed as inactive. Moreover, the Potency result in [2], in experiment [3], in experiment [4], in [5], in experiment [6] and in experiment [13] was “inactive” in each case. The Potency result in [9], in experiment [14], in experiment [10], in experiment [11] and in experiment [15] was “inactive” in each case.
On to `COCCOC(=O)C1=C(C)NC(C)=C(C(=O)OC(C)C)C1c1cccc([N+](=O)[O-])c1` (stereo not drawn), for which the outcome in [1] and in experiment [12] was inactive. In addition, the Potency result in [2], in experiment [3] and in [11] was “inactive” throughout. The Potency in [4] was 21.1 µM (active).
Take `CCCCCCCCSCC`: the compound was called inactive in experiment [1] and in [12]. In addition, the Potency result in [2], in experiment [3], in experiment [4], in experiment [6], in experiment [13] and in [9] was “inactive” in each case. Also, the Potency result in experiment [10], in [11] and in experiment [15] was “inactive” throughout.
